Drawing on PubChem BioAssay (NCI), this text covers growth for eight molecules.

Each structure is given as a SMILES string. This is part of a sample that, as a whole, favours compounds with a hit. Of some 83,000 tested, about 20% had one in any assay.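 Compound tested at a single concentration for 48 hours in 96-well plates; a percent growth value below 10 was scored as active.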 Unmarked numbers belong to inactive results. Activity calls are given as the source filed them.

Common to all, as to assay: NCI-60 one-dose screen, 48 h (100 = growth as untreated, 0 = no growth, -100 = all killed)
Details in all cases: 10 µM unless noted

Test [1] deals with DU-145 prostate.
Test [2] deals with K-562 leukemia.
The test system of test [3] is MALME-3M melanoma.
For test [4], the system named is MDA-MB-231 breast.
In test [5] the test system is RXF 393 renal.
Test [6] relates to SF-268 CNS.
Test [7] concerns SF-295 CNS.
The test system of test [8] is SF-539 CNS.
For test [9], the system named is UACC-257 melanoma.
The test system of test [10] is HCT-15 colon.
Test [11] has as its system HT29 colon.
Test [12] has as its system SNB-75 CNS.
The subject of test [13] is SNB-19 CNS.
Test [14] has as its system U251 CNS.
For test [15], the system named is PC-3 prostate.
In test [16] the test system is SK-MEL-5 melanoma.
Test [17] has as its system UACC-62 melanoma.
Test [18] deals with LOX IMVI melanoma.
The subject of test [19] is SK-MEL-28 melanoma.
For test [20], the system named is M14 melanoma.

Turning to `COc1ccc(C(=O)/C=C/c2sc(Cl)nc2Cl)cc1`, the growth in [1] is 61.9%; in [2], 9.56% (active); in test [3], 32.1%; in test [4], 38.7%; in [5] it was 24.6%; in test [6], 31.9%. The growth in test [7] was 52.3%; in test [8] it was -20.5% (active); in test [9], 72.8%; in [10], 13.1%; in [11] it was 31.9%; in test [12] it was 50.9%. Further, the growth in test [13] was 68.9%; in [14], 16.5%; in [15] it was 52.3%; in [16], -39.1% (active); in [17], 58.8%; in test [18] it was -49.9% (active).
Consider `O=[N+]([O-])c1ccc(Cl)c(-c2cc(CCCCO)on2)c1`, for which the growth in test [1] was 111%; in [2] it was 102%; in test [3], 102%; in test [4], 103%; in [5], 99.2%; in test [6] it was 99.3%. For the same molecule, the growth in test [7] is 111%; in [8], 96.7%; in test [9], 117%; in [10], 110%; in test [11], 103%; in test [12] it was 81.7%. Further, the growth in [13] was 95.4%; in test [14] it was 101%; in test [15] it was 104%; in test [16] it was 104%; in test [17], 93.8%; in [18], 97.6%. In addition, the growth in test [19] is 107%.
Take `C[C@]12CC[C@@H]3c4cc(OC(F)F)c(OS(N)(=O)=O)cc4CC[C@H]3[C@@H]1CC[C@@H]2O`: the growth is 9.26% (active) in test [1]; 12.3% in test [2]; 26.4% in test [3]; 43.3% in test [4]; -5.44% (active) in [5]; 49.6% in [6]. The growth in test [7] was 2.5% (active); in test [8], -3.28% (active); in test [9] it was 67.4%; in test [20] it was 5.82% (active); in [10] it was 13.2%; in [12], -15.7% (active). The growth is 48.4% in test [13]; 28.2% in [14]; 25.5% in test [15]; 6.56% (active) in test [16]; 55.7% in test [17]; 53.6% in test [19].
As to `CS(=O)(=O)N(c1cc(-c2ccc3ncnc(Nc4ccc(F)c(Cl)c4)c3c2)cnc1Cl)S(C)(=O)=O`, the growth in [1] was 47.3%; in test [2] it was 50.5%; in test [3], 9.57% (active); in test [4], 44.3%; in test [5], -6.35% (active); in test [6] it was 32.3%. For the same molecule, the growth in [7] was 34%; in test [8], 39.9%; in test [9], 38.8%; in test [10] it was 29.5%; in [11], 31.5%; in test [12], -4.86% (active). In addition, the growth in [13] was 50%; in test [14], 38.2%; in [15], 34.8%; in [16], 31.3%; in test [17] it was 10.3%; in test [18] it was 32.2%. Further, the growth in test [19] was 23.5%.
`NC(=O)Nc1ccc2ncnc(Nc3ccc(Cl)cc3)c2c1`: the growth was 52% in test [1]; 71.4% in test [2]; 117% in test [3]; 89.3% in [4]; 93.7% in [5]; 79.7% in [6]. For the same molecule, the growth was 90.7% in test [7]; 95.7% in [8]; 100% in test [9]; 93.1% in test [10]; 91.6% in [11]; 95% in test [12]. Moreover, the growth is 78.6% in test [13]; 95.7% in [14]; 79% in test [15]; 89.2% in test [16]; 87.9% in test [17]; 95.5% in [18]. The growth in test [19] is 106%.
With `COc1cc(Nc2cn[nH]c2-c2ccc(Cl)cc2)cc(OC)c1OC`, the growth was 108% in test [1]; 36.4% in test [2]; 38.1% in test [3]; 49.4% in [4]; 51.5% in [5]; 77% in test [6]. In addition, the growth in test [7] was 66.4%; in test [8], 43.4%; in test [9], 71.3%; in test [10] it was 35.9%; in [11] it was 15%; in [12] it was -9.76% (active). For the same molecule, the growth was 56% in [13]; 35.3% in test [14]; 56.4% in test [15]; 39.1% in test [16]; 23.2% in test [17]; 41.6% in test [18]. In addition, in [19], the growth was 46.2%.
Regarding `Cc1ccc(NC2=C(Cl)C(=O)c3nc(C)ccc3C2=O)cc1`, the growth was -62.2% (active) in [1]; 6.64% (active) in test [2]; -37.4% (active) in [3]; -80.3% (active) in [4]; -57.2% (active) in [5]; 66.8% in [6]. In addition, the growth was 62.1% in [7]; -85.6% (active) in test [8]; -73.8% (active) in test [9]; 29.1% in test [20]; -77.1% (active) in test [10]; -41.9% (active) in [12]. Besides, the growth in test [13] was 47.3%; in test [14], 41.3%; in test [15] it was 29.9%; in [16], -90.8% (active); in [17] it was -70.4% (active); in test [19] it was -79% (active).
For the molecule `NC[C@@H]1O[C@H](O[C@@H]2[C@@H](CO)OC(O[C@@H]3[C@@H](O)[C@H](N)C[C@H](N)[C@H]3OC3O[C@H](CN)[C@@H](O)[C@H](O)[C@H]3N)[C@@H]2O)[C@H](N)[C@@H](O)[C@@H]1O` (stereo partly drawn), the growth in test [1] is 112%; in test [2], 113%; in [3] it was 105%; in test [4], 104%; in test [5], 114%; in test [6], 113%. Also, the growth in [7] is 107%; in [8] it was 89.3%; in test [9], 106%; in test [10] it was 103%; in [11], 109%; in [12], 106%. For the same molecule, the growth is 115% in [13]; 102% in [14]; 111% in test [15]; 118% in test [17]; 101% in test [18]; 111% in test [19].
